# Only some compounds are listed: those with a hit (about 3.5% of all), similar ones and a draw of the others.
# mHTT-CaM PPI inh: mHTT-calmodulin interaction abrogation; P42858; AlphaScreen His-mHTT/GST-CaM binding, luminescence; inhibition, % at 15 µM; 3.6% of 190,000 active; AID 1671202;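 note: 0% = both proteins with DMSO and 100% = one protein alone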
# Target sequence (P42858 whole entry, looked up, stated change not applied): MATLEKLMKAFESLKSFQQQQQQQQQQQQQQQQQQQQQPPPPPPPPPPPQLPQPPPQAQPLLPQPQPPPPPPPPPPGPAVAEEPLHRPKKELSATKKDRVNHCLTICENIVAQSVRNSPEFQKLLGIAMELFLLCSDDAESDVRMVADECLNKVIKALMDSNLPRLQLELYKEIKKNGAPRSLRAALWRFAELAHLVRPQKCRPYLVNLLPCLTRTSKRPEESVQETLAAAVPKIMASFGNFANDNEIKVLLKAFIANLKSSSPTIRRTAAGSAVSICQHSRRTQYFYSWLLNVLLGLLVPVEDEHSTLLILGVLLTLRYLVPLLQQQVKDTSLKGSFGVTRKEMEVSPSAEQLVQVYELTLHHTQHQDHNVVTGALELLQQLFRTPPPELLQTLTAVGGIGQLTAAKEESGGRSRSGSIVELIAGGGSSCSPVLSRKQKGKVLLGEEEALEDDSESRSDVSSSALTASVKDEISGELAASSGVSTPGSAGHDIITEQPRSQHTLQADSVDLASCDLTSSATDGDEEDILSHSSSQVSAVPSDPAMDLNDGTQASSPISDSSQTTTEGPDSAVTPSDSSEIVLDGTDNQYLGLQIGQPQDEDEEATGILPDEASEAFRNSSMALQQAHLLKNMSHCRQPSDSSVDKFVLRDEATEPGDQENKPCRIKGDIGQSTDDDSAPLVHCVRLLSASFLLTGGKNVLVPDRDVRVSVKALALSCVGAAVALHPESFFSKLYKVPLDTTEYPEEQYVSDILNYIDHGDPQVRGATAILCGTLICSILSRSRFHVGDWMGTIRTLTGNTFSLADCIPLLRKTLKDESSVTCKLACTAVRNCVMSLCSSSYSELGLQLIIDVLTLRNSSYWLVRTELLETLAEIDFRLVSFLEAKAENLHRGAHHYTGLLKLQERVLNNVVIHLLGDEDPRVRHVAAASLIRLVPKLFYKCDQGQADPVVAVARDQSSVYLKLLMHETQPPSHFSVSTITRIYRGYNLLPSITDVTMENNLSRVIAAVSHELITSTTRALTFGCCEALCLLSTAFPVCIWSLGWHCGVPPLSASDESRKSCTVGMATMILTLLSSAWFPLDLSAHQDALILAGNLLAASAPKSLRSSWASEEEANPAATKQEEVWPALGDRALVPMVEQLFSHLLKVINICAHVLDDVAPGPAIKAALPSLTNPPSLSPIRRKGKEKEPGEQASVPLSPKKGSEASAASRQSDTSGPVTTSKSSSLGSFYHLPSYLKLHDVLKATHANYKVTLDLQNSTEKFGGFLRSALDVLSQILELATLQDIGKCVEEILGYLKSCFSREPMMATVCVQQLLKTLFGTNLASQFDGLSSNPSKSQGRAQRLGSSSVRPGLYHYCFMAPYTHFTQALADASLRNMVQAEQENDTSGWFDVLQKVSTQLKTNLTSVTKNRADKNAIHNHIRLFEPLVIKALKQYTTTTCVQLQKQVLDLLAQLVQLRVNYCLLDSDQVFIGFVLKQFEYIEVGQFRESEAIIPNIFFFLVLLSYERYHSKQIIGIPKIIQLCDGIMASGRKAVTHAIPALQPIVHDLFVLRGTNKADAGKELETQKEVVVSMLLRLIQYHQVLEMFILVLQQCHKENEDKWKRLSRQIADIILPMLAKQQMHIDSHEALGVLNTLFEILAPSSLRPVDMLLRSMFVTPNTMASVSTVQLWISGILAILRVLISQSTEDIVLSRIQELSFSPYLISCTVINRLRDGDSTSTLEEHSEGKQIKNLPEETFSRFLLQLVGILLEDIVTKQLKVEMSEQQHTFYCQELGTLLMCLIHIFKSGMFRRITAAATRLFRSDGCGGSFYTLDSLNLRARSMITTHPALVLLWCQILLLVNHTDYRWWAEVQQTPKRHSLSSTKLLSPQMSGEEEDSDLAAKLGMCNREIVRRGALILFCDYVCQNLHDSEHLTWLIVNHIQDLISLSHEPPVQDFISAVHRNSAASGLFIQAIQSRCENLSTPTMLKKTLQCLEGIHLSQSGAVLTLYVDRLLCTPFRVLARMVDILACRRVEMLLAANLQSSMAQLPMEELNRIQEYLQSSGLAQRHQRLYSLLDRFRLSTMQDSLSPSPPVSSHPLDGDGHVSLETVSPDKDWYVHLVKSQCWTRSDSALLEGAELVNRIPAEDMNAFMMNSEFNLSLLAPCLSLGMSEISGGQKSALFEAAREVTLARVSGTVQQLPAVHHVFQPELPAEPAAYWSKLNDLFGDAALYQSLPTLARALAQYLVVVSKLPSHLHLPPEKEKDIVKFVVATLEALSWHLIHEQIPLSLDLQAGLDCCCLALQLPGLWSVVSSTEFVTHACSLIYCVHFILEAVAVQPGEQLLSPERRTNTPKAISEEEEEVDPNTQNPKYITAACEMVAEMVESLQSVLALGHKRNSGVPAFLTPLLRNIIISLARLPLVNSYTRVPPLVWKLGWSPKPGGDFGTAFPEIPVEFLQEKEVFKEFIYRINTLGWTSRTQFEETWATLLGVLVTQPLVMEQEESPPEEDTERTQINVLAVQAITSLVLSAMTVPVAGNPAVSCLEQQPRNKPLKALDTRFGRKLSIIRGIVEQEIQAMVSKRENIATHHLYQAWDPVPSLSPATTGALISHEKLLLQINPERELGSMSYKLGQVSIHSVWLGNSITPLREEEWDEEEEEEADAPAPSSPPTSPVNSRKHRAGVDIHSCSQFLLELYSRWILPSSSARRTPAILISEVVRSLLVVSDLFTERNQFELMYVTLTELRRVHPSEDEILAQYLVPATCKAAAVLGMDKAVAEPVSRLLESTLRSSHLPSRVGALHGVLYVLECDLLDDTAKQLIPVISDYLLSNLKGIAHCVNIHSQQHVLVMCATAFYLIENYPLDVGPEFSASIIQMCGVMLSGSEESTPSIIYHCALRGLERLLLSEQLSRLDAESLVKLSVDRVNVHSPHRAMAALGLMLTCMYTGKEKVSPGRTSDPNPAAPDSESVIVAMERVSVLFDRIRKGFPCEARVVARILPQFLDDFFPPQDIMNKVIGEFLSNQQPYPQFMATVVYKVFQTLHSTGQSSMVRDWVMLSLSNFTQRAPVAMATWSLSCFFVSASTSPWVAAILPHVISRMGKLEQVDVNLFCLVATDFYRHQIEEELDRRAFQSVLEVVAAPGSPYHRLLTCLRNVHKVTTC
# Pf apPOL inh: Pf-apPOL DNA polymerase inhibition. inhibition, % at 10 µM. 0.25% of 210,000 active. Recombinant Pf-apPOL, molecular beacon fluorescence, 1.5 h
# * = called active by the depositor; . = not tested or not shown; ! = a repeat was not active. Cut-off read from the data, not from the text of the source: active = inhibition above about 50%; inactive = the rest.
SMILES,mHTT-CaM PPI inh,Pf apPOL inh
Cc1nc(C)n(CC(O)COc2ccc(-c3ccccc3)cc2)n1 (centres undefined),-8.2,-10.3
CC(C)CC(=O)NC(c1ccccc1)c1ccc2cccnc2c1O (centres undefined),100.0*,10.1
CC(=O)c1sc(N)c(C#N)c1C,9.1,.
COc1ccc(OC)c(NS(=O)(=O)c2ccc(-c3ccccc3)cc2)c1,39.7,-9.0
CCCCOc1cccc(NC(=O)CSc2cccc3cccnc23)c1,0.1,-0.2
CC1CCN(C(=O)C2(c3ccc(NC(=O)C(C)C)cc3)CCCCC2)CC1,12.7,3.1
O=C(NCc1cccc(F)c1)C1CCN(c2nn3c(=O)c4c(nc3s2)CCCC4)CC1,10.0,8.6
O=C(CCC1CCCN(C(=O)Nc2ccccc2)C1)NCCN1CCCC1 (centres undefined),41.0,-4.8
Fc1ccccc1C1C=C(c2ccc(Cl)cc2)Nc2ncnn21 (centres undefined),-9.0,-5.1
Clc1cccc(CNc2cc3c(cc2Br)OCCO3)c1,88.0*,-3.8
COc1ccc(OC)c2[nH]c(=O)c(CCNC(=O)COc3ccc(Cl)cc3)cc12,3.0,-3.9
O=[N+]([O-])c1cc(Cl)c2cccnc2c1O,100.2*,-0.7
C[C@H]1C(c2ccc(F)cc2)=NN(c2ccccc2)[C@@H]1CO,-85.1,0.2
CC1=NOC(=O)/C1=C/c1ccc(OCc2ccc(F)cc2)c(Cl)c1,-6.0,-4.4
Cc1cccc(CN2CCCC(C(=O)N3CCCCCC3)C2)c1 (centres undefined),1.1,-2.1
COCCNc1ccc(-c2nc(-c3ccccc3)no2)cn1,-12.5,-6.4
O=C(CCCN1C(=O)c2ccccc2C1=O)Nc1ccc(S(=O)(=O)Nc2nccs2)cc1,10.0,1.4
Cc1ccc(N2CCN3c4ccccc4CC(C(=O)N4CCSCC4)C3C2)cc1 (centres undefined),57.6*,-1.0
COc1cccc(C2Sc3ccccc3NC3=C2C(=O)c2ccccc23)c1 (centres undefined),76.0*,-93.4
COc1ccc(-n2nc(C(=O)NCC(=O)NCc3cccnc3)c3ccccc3c2=O)c(OC)c1,6.0,-2.3
O=C(Nc1ccc2c(c1)OCCO2)c1ccc(-c2ccsc2)nc1,9.0,47.9
CCOc1cc(/C=C2/C=C(c3ccc(C)cc3)OC2=O)ccc1O,55.0*,8.0
Cc1ccccc1CN1CCc2nc(Nc3ccccc3)ncc2C1,0.2,-2.0
COc1ccc(Cl)cc1NC(=O)Nc1nnc(-c2cc(C)oc2C)o1,-11.7,2.5
CC(=O)c1c(C(C)=O)c(C)n(CCc2c[nH]c3ccccc23)c1C,5.4,-12.7
SMILES,mHTT-CaM PPI inh,Pf apPOL inh
Cn1c(=O)[nH]c(=O)c2c1nc(Br)n2CCO,-1.0,-9.9
CC1CCN(C(=O)c2ccc3c(c2)CC(=O)N3Cc2ccc(F)cc2)CC1,14.7,-6.4
O=C(NC(NCC1CCCO1)C(Cl)(Cl)Cl)c1ccco1 (centres undefined),-1.0,97.2*
CCc1ccc(NC(=O)N2CCC3(CC2)Nc2cc(F)ccc2-n2cccc23)cc1,72.0*,-3.4
Oc1c(C=NCc2ccc(F)cc2)[nH]c2ccc(Br)c(Cl)c12,55.0*,5.1
COc1ccc(NC(=O)C2CCN(c3ccc(Cl)cc3F)C2=O)cc1OC (centres undefined),6.9,-2.5
COc1cc(Br)c(/C=C/c2ccc3cccc(O)c3n2)cc1OC,35.0,-5.2
CC1=C(C(=O)Nc2c(C)cc(C)cc2C)C2(CCCCC2)OC1=O,-7.2,0.6
Nc1cc(=O)[nH]c(SCCOc2ccc(Cl)cc2)n1,100.3*,-9.5
Cc1cccc(N2CCN(C(=O)c3cn4c(n3)CCCC4)CC2)c1C,54.0*,0.0
O=C(O)c1ccc(N2N=C(/C=C/c3ccccc3)CC2c2ccccc2)cc1 (centres undefined),-26.0,1.0
OC(COCC12CC3CC(CC(C3)C1)C2)CN1CCN(Cc2ccccc2)CC1 (centres undefined),24.6,1.8
O=[N+]([O-])c1cccc(CN2CCN(C/C=C/c3ccccc3)CC2)c1,51.1*,-11.9
CC(C)C[C@H](CO)N(Cc1ccccc1)S(=O)(=O)N(Cc1ccccc1)[C@@H](CO)CC(C)C,75.2*,-5.0
O=C(NC1CC1)c1cccc(OCC2CCCN(C(=O)c3cccs3)C2)c1 (centres undefined),1.8,-5.7
COc1cc(C(C[N+](=O)[O-])c2c(C)[nH]c3ccccc23)ccc1O (centres undefined),61.0*,1.4
COc1cc(Br)c(/C=C(\C#N)c2nc3ccccc3[nH]2)cc1OC,53.0*,-2.1
COc1ccc(N=c2scc(-c3ccc(OC)cc3F)n2CCO)cc1,27.0,-6.1
CSc1cccc(NC(=O)CN2CCC3(CC2)N=C(c2ccc(C)cc2)C(=O)N3)c1,26.1,-3.0
O=c1c(-c2ccc(O)cc2)coc2cc(O)cc(O)c12,.,-1.9
Cc1nc2ncccn2c1-c1csc(Nc2ccccc2)n1,97.0*,-0.6
N#CC(=Cc1ccc(OC(=O)c2ccc(Cl)cc2Cl)cc1)C(=O)c1cccs1,.,-6.6
O=C(O)c1cc(N2C(=O)C=CC2=O)ccc1Cl,.,54.6*
Cn1ccc2c(-c3ccccc3F)cc3c(c21)C1CCC3C1 (centres undefined),13.1,-2.9
COc1cc(C2C3=C(CC(C)(C)CC3=O)NC3=C2C(=O)c2ccccc23)cc(OC)c1OC (centres undefined),61.0*,-0.6
SMILES,mHTT-CaM PPI inh,Pf apPOL inh
CCn1c(C2CCN(C(=O)Nc3ccc4c(c3)CCC4)C2)nc2cccnc21 (centres undefined),8.8,1.0
O=C(CN1CCc2ccccc2C1C(=O)N1CCCCC1)Nc1ccc(Cl)cc1F (centres undefined),-6.4,-2.4
COc1ccc(-c2nc3cccnc3n2C2CCN(C(=O)CCc3ccccc3)C2)cc1 (centres undefined),86.4*,-1.4
Cc1ccc(CNc2ccc3c(c2)ncn3C)cc1,25.0,-6.7
O=C(c1ccc(F)cc1)N1CCc2nc(N3CCCC3)nc(N3CCCC3)c2C1,55.9*,16.6
Cn1cccc1C(=O)N1CCCC(c2nncn2Cc2ccccc2)C1 (centres undefined),4.6,2.3
O=C1Nc2ccc(F)cc2/C1=C/c1ccc(F)cc1,17.0,-0.4
Cn1cc(-c2ccncc2)cc1C(=O)N1CCN(c2ccccc2)CC1,20.0,2.0
CCN(CC)C(=O)Cn1cc(C=O)c2ccccc21,-3.8,-5.9
Cc1cccc(C2=NN(c3ccccc3)[C@@H](C(=O)N3CCOC3=O)[C@@H]2c2ccccc2)c1,-32.2,-5.5
CCN1C(=O)c2cccnc2Sc2cc(C(=O)NC(C)C)ccc21,0.5,7.0
COc1ccc(C2=NN(CN3C(=O)C(=O)c4ccccc43)C(c3cccc([N+](=O)[O-])c3)C2)cc1 (centres undefined),96.0*,-2.9
CCOc1ccc(-c2csc(NC(=O)c3cncc(Br)c3)n2)cc1,1.0,-6.1
COc1ccc(Cl)cc1N1CCN(C(=O)C2CCC2)C(C)C1=O (centres undefined),-5.9,-1.4
COc1cc(OC)c2c(C)cc(=O)oc2c1C(CCN1CCCC(C)C1)c1ccc(N(C)C)cc1 (centres undefined),79.2*,-8.1
Nc1ccc(-c2nc3c(Cl)cc(N)cc3[nH]2)cc1,40.0,-0.5
Cc1c(O)ccc2c(CN3CCC(C)CC3)cc(=O)oc12,-1.5,-6.2
COc1ccc(NC(=O)N2CCc3[nH]cnc3C2c2ccccn2)cc1OC (centres undefined),90.9*,-7.0
c1coc(C2=Nc3ccccc3SC(c3ccc4c(c3)OCO4)C2)c1 (centres undefined),51.0*,-4.2
Fc1ccc(Nc2nc(-c3ccc(Cl)cc3)cs2)cc1,70.8*,-1.6
CC1(C)CC(=O)C2=C(C1)N(c1ccccc1)C(N)=C(C#N)C2c1ccc(Br)s1 (centres undefined),89.0*,-3.0
O=C(Nc1ccc2oc(-c3ccccc3Cl)nc2c1)c1ncn[nH]1,77.0*,58.0*

# From PubChem
